Compounds with a hit are over-represented: about 0.8% of the library has one in this group of screens.
Candida biofilm: clotrimazole potentiators killing Candida biofilms, primary screen, with clotrimazole, Alamar Blue; AID 834, 2007; 85,000 compounds, 0.14% hits; C. albicans biofilm + clotrimazole; inhibition, % at 6 µM;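 active = inhibition above 20%; inactive = inhibition below 20%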;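 note: preformed 24 hr biofilms exposed to compound for 48 hr; 0% = biofilm without compound and 100% = blank killed by clotrimazole plus chlorhexidine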
BAP1 block: inhibitors of BAP1 deubiquitinase, primary screen, biochemical, Ub-AMC fluorescence, kinetic | Ubiquitin carboxyl-terminal hydrolase BAP1 (Homo sapiens), Q92560 | recombinant BAP1, Ub-AMC hydrolysis fluorescence kinetic; hits give low values | activity remaining (% of control), % at 20 µM | 72,000 compounds, 0.48% hits | AID 436, 2006;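 active = activity remaining at or below 50% of control, provided the compound also passes the data quality filters; inactive = the rest, including low values that fail the filters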;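 note: 100% = DMSO wells rate and 0% = substrate alone blank rate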
C1s inh: complement C1s protease inhibitors, primary screen, biochemical, 10-compound mixtures. purified C1s, fluorogenic AMC substrate, pooled mixtures. mean inhibition % of two 10-compound mixtures (hits give high values), % at 5 µM (by protocol). 62,000 compounds, 0.16% hits. AID 538, 2006;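 active = inhibition above 20% in each of the two 10-compound mixture wells holding the compound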;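 note: 0% = enzyme wells lacking compound mixture and 100% = no-enzyme blank wells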
FXIa mix inh: FXIa protease inhibitors in compound pools, primary screen, biochemical, 10-compound mixtures; Coagulation factor XI (Homo sapiens), P03951; purified FXIa, fluorogenic substrate, pooled mixtures; inhibition, % at 5 µM; 62,000 compounds, 0.19% hits;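 note: each value is inhibition by a whole ten-compound pool holding the compound; 0% = enzyme with no mixture and 100% = wells lacking enzyme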
CatG inh: human cathepsin G inhibitors, primary screen, biochemical, pooled compound mixtures, AMC fluorescence | purified enzyme, AMC-tetrapeptide fluorescence | inhibition, % at 5 µM (by protocol) | 62,000 compounds, 0.2% hits | AID 581, 2007;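 active = inhibition above 20% in each of the two mixture wells holding the compound; inactive = inhibition of 20% or less in either well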;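 note: 0% = enzyme control without mixture and 100% = blank lacking enzyme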
Target sequence (P08311 21-244 limits assumed): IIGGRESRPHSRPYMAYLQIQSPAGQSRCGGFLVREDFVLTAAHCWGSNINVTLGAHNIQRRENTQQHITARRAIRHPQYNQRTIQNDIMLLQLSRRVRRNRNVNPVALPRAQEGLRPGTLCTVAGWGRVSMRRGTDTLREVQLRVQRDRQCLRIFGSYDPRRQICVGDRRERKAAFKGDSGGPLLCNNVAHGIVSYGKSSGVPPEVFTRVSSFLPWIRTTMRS
FXIIa mix inh: human factor XIIa inhibitors, primary screen, biochemical, pooled compound mixtures, fluorogenic substrate. 62,000 compounds, 0.2% hits. purified FXIIa. Coagulation factor XII (Homo sapiens), P00748. inhibition, % at 5 µM;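 note: 0% = enzyme without compound and 100% = no enzyme blank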
Active calls of the source: *; · = no result shown. Cut-off read from the data, not from the text of the source, unless noted: active = inhibition above about 20% (passing the limit was not always enough); inactive = the rest.

SMILES	Candida biofilm	BAP1 block	C1s inh	FXIa mix inh	CatG inh	FXIIa mix inh
CS(=O)(=O)Nn1cnc2ccccc2c1=O	-1	88	-4	8	-2	4
O=C(O)CCCC(=O)Nc1ccccc1C(=O)O	11	69	49*	7	10	1
CN(C)S(=O)(=O)Nc1ccc2c(c1)OCO2	0	114	-5	24*	0	1
CCOC(=O)N1CCC(N2C(=O)c3cc(C(=O)NC4CCCCC4)ccc3C2O)CC1 (configuration not stated)	7	102	-4	25*	-2	3
COc1ccc(NC(=O)COC(=O)c2ccc(N3CCCC3=O)cc2)cc1OC	11	98	-8	9	5	2
O=C(Nc1ccccc1N1CCOCC1)C1Cc2ccccc2CN1C(=O)c1ccco1 (configuration not stated)	16	·	·	·	·	·
COc1ccc(NC(=O)c2c(C)cc(=O)oc2C)c(OC)c1	3	142	11	13	10	-2
CCOC(=O)C1CCCN(c2c(NCc3ccco3)c(=O)c2=O)C1 (configuration not stated)	2	102	-1	2	-6	4
NC(=O)CSCc1nc2ccccc2s1	3	·	·	·	·	·
O=c1oc(-c2cccc(S(=O)(=O)N3CCOCC3)c2)nc2ccccc12	7	165	17	4	49*	2
C=CCNC(=O)CCCOc1ccc(C)cc1	3	·	·	·	·	·
Cc1ccc(S(=O)(=O)C(C#N)c2nc3ccccc3nc2N2CCCCC2)cc1 (configuration not stated)	4	84	12	8	8	-14
O=C(COC(=O)c1cnccn1)c1ccc(OC(=O)c2ccccc2)cc1	16	90	26*	12	9	-10
CCCn1c2c(c(O)c(C(=O)Nc3nccs3)c1=O)CCCC2	2	103	-11	3	-3	6
CCCN1C(=O)C(O)(C2CC(=O)CC(C)(C)O2)c2ccccc21 (configuration not stated)	5	95	1	1	8	22*
c1ccc(-n2cnnc2SCc2cn3cccnc3n2)cc1	14	·	·	·	·	·
O=c1oc(-c2cccnc2)nc2ccccc12	5	91	15	3	56*	2
CCOC(=O)c1cnc(SC)nc1Nc1cccc2ccccc12	9	·	·	·	·	·
Cn1c(=O)n(C)c2cc(C(=O)O)ccc21	2	116	-8	6	9	7
CC(C)CN(CC(C)C)S(=O)(=O)N1CCC(C(=O)NCc2ccc(F)cc2)CC1	5	97	24*	8	16	9
COc1cccc(C2NC(=O)NC(C)=C2C(=O)Nc2ccccc2C)c1 (configuration not stated)	2	107	0	11	4	8
CC(C)=CCC/C(C)=C/CC/C(C)=C/CSc1ccccc1C(=O)O	·	48*	·	·	·	·
CC(C)OC(=O)C(C)Oc1ccc(C(=O)NCCc2ccccc2)cc1 (configuration not stated)	4	·	·	·	·	·
COc1ccc(S(=O)(=O)n2nc(OC(=O)c3ccccc3)cc2N)cc1	-5	108	23	28*	35*	12
Nc1nc(-c2ccco2)nn1C(=O)c1ccccc1	2	·	·	·	·	·
SMILES	Candida biofilm	BAP1 block	C1s inh	FXIa mix inh	CatG inh	FXIIa mix inh
Cn1c(=O)[nH]c(=O)c2c1nc(OC(=O)c1ccccc1)n2CC(O)COc1ccc(F)cc1 (configuration not stated)	-2	86	0	0	9	4
Cc1ccc(-c2nn3c(C)nnc3s2)cc1NC(=O)c1ccc(OC(C)C)cc1	7	109	-11	22*	7	2
CC1(C)Oc2ccc3ccc(=O)oc3c2C(N2CCCCC2)C1O (configuration not stated)	8	81	11	4	12	20*
CCCCC(c1nnnn1CC1CCCO1)N1CCN(c2cccc(C)c2C)CC1 (configuration not stated)	3	142	-4	1	2	0
O=C(CSc1nnc(CNc2ccccc2)o1)N1CCN(C(=O)c2ccco2)CC1	·	109	·	·	·	·
CN(C)c1oc(-c2ccc(OCc3ccccc3)cc2)nc1C#N	1	137	14	23*	8	6
CCCCn1c(SCC(=O)NC(C)(C)C)nnc1-c1ccco1	·	92	38	3	11	21*
O=C(CCCCCN1C(=O)CCC1=O)Nc1ccc2c(c1)OCO2	6	85	21	5	8	23*
O=C1CC(c2nc3ccccc3[nH]2)CN1c1cccc(C(F)(F)F)c1 (configuration not stated)	-5	98	-7	5	-4	0
O=C(C1CCN(c2nnc(-n3cccc3)s2)CC1)N1CCOCC1	-6	99	15	1	12	-47
COc1cccc(N2C(=O)N(c3ccccc3Cl)C3CS(=O)(=O)CC32)c1 (configuration not stated)	-1	99	23*	9	17	3
O=C1CSC(=Nc2ccc(O)cc2)N1c1ccc(O)cc1	·	92	9	35	39*	4
CCNc1nc(Oc2ccccc2)nc(OC(C)C(=O)OCC)n1 (configuration not stated)	8	112	·	·	·	·
CC(C)COP(=O)(c1ccc(N(C)C)cc1)C(O)c1ccccn1 (configuration not stated)	7	101	12	7	9	48*
COc1ccc(-c2nnc3n2N=C(c2ccccc2)CS3)cc1OC	7	86	12	5	10	32*
CCOC(=O)CSc1nnc(CNC(=O)Cc2ccccc2)n1C	-2	104	-19	26	-4	13
Fc1ccc(Cc2nnc(-c3cccs3)o2)cc1	24*	94	-9	2	16	0
COc1cc(NC(=O)CN2CC(c3ccccc3)CC2=O)cc(OC)c1 (configuration not stated)	20*	92	4	0	2	8
COC(=O)CN1C(=O)C(O)(CC(=O)c2ccc(C)cc2)c2cc(Br)ccc21 (configuration not stated)	·	90	8	-1	12	3
O=C(CCn1[nH]c(=O)c2ccccc2c1=O)OC1CCCCC1	2	102	15	21*	10	4
Cn1cnnc1-c1cccc(NS(=O)(=O)c2ccc(N3CCCC3=O)cc2)c1	·	88	·	·	·	·
CCOC(=O)C1CCN(c2c(N(C)Cc3ccco3)c(=O)c2=O)CC1	22*	95	-26	-2	-3	-18

Compound activity as filed in PubChem BioAssay.
